# Screening results from PubChem.
# Rows were chosen to be rich in hits. Some 3.3% of all compounds tested hit in one or more screens of this group.
# PI5P4K alpha inh = blocks human PI5P4K alpha kinase activity | 330,000 tested, 1.2% active | PI5P4Kalpha enzyme, ADP-Glo luminescence, 60 min; active compounds read low | max response, % | P48426 | AID 652105; active = max response of -50% or lower; inconclusive = between -30% and -50%; inactive = -30% or higher; note: value at the top dose of about 77 µM
#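 Controls without substrate or without enzyme flank wells where PI5P4Kalpha converts substrate using 5 microM ATP (final). Incubation lasts 60 minutes at room temperature; ADP formed is read by ADP-Glo luminescence.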
# USP2a inh = blocks human ubiquitin-specific protease USP2a | USP2 core, Ub-CHOP2 coupled fluorogenic reporter, 485/531 | 330,000 tested, 0.01% active | AID 463254 | O75604 | Potency, µM (titrated, usually from 38.3 µM), most hits filed as inhibitors
#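 USP2 core (10nM final) preincubated 30min RT with compound in 20mM Tris-HCl pH 8.0, 2mM CaCl2, 2mM beta-mercaptoethanol, 0.05% CHAPS; 25nM Ub-CHOP2 plus 25nM reporter substrate added, fluorescence (Ex485/Em531) read after 60min.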
# WRN helicase inh = inhibitors of human WRN helicase; WRN helicase unwinding, fluorescent forked duplex, kinetic; AID 651768; Q14191; Potency, µM (top dose mostly 114 µM), hits mostly inhibitors; 360,000 tested, 0.46% active; note: nearly all actives have a fitted effect of over 55% in size
#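 Fluorescence dequenching readout, ex 525 nm/em 598 nm, kinetic mode: forked duplex DNA (100 nM final) with adjacent fluorophore and quencher unwound by WRN (20 nM final) with 2 mM ATP. Compound preincubation 15 min, room temperature.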
# USP1-UAF1 inh = inhibitors of human USP1/UAF1 deubiquitinase; O94782; recombinant USP1/UAF1, Ub-Rhodamine cleavage fluorescence; Potency, µM (highest dose often 57.1 µM), hits mostly inhibitors; 390,000 tested, 0.23% active; AID 743255; note: nearly all actives have a fitted effect of over 60% in size
#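 In this screen, compounds sit with the deubiquitinase complex (1nM) for 15 min at room temperature before Ub-Rho is added at 150nM final. Fluorescence rise is then followed for 6 reads every 60 seconds.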
# PLK1 PBD block = inhibitors of human PLK1 polo-box domain binding | Plk1 PBD binding of FITC phosphopeptide, fluorescence polarization | P53350 | AID 720504 | Potency, µM, hits mostly inhibitors | 360,000 tested, 2.8% active; note: series mostly up to about 57 µM; nearly all actives have a fitted effect of over 65% in size
# Target sequence (P53350 whole entry, looked up, the tested form may be a part): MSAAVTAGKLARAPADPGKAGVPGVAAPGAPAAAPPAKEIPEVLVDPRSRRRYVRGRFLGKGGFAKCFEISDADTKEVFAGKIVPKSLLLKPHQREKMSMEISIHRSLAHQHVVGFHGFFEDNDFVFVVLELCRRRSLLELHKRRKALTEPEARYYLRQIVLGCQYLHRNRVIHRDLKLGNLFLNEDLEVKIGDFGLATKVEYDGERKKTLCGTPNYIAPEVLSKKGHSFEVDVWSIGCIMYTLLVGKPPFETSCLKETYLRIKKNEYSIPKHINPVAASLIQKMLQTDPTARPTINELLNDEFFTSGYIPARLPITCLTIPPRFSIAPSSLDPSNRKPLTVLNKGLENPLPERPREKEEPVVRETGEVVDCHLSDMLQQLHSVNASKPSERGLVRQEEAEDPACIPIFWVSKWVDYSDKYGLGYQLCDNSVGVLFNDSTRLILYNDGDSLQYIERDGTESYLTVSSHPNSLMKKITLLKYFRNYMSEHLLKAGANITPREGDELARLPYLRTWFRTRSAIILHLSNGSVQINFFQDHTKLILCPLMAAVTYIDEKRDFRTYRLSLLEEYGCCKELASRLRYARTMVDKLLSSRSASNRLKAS
# Numbers stand for hits; n = inactive; u = inconclusive; x = not tested or not shown; [ ] = another dose, or the depositor's remark. Unless noted, calls come from the whole dose curve; as a rule, active = well fitted curve in the direction sought with a large enough effect; inconclusive = small, poorly fitted or top-dose-only effect, or another doubt; inactive = no such curve, though single readings can be large; an effect the other way counts as inactive or inconclusive.
SMILES,PI5P4K alpha inh,USP2a inh,WRN helicase inh,USP1-UAF1 inh,PLK1 PBD block
CC1=C(C(=O)Nc2ccc(C)cc2C)C(CC(C)C)n2nc(SCc3ccccc3C)nc2N1 (stereo not given),x,x,x,n,x
CCC1=NN2C(=N)/C(=C\c3cccn3-c3c(C)cccc3C)C(=O)N=C2S1,n,n,n,n,u
CC(=O)Nc1ccc(-c2nnc3n(Cc4ccc(C)cc4)c(=O)c4ccccc4n23)cc1,x,x,x,n,x
Cc1c(C(=O)Nc2ccccc2)cn2c(nc3ccccc32)c1C#N,n,n,n,n,n
Cc1cc(NC(=O)CSc2n[nH]c(=O)[nH]c2=O)ccc1Br,n,n,n,n,n
O=C1NN(c2ccccc2)C(=O)/C1=C\c1ccc2c(c1)OCO2,n,n,u,n,27µM
COc1cc(/C=C2\C(=O)ON=C2c2ccccc2)cc(Br)c1O,-85.2,n,u,u,u
O=C1C2CCCN2C(=S)N1c1ccccc1 (stereo not given),n,n,n,n,13.4µM
CCOC(=O)c1ccc(NC(=O)CCc2c(C)nc3nc[nH]n3c2=O)cc1,x,x,x,n,x
COc1ccccc1NC(=O)c1sc(-c2ccc(Cl)cc2)cc1N,x,x,x,n,x
CC1(C)CC(=O)C2=C(C1)NC(=S)C(C#N)C21CCCCC1 (stereo not given),-61.8,n,n,n,10.6µM
Cc1cc(-n2c(C)cc(C(=O)CCl)c2C)no1,n,n,n[11.6 µM],n,13µM
CN(C)c1ccc(CNC(=O)c2ccccc2NC(=O)c2nsc3ccccc23)cc1,x,x,x,n,x
Cc1c(N=C2NC(=O)/C(=C/c3cccc([N+](=O)[O-])c3)S2)c(=O)n(-c2ccccc2)n1C,x,n,x,x,x
Cc1ccc2nc(-c3ccccc3N)[nH]c2c1,n,n,n,n,30µM
C#CCOCCOCCOCCNc1nc(N2CCN(C(=O)CCCCCCCCCCNC(=O)[C@@H](CCSC)n3cc(CCO)nn3)CC2)nc(N2CCN(C(=O)CCCCCCCCCCNC(=O)[C@H]([C@@H](C)CC)n3cc(CCCCCN)nn3)CC2)n1,-54,n,u,u,n
Cc1ccc(Sc2ccc(N3CCC(C(=O)Nc4ccc(Cl)cc4)CC3)nn2)cc1,x,x,x,n,x
CC(=O)c1sc(NCc2ccc(C)cc2)nc1C,n,n,n,n,n
Cc1cccc(NC(=O)c2ccc3snnc3c2)c1C,x,x,x,n,x
CCCn1ccc2c(OCC(=O)Nc3ccc(F)cc3F)cccc2c1=O,x,x,x,n,x
O=C(O)c1ccc(N=N/C(=N\Nc2ccc(C(=O)O)cc2)c2ccccc2)cc1,-80,n,n,u,n
Cc1ccc(S(=O)(=O)CCC(=O)c2cccc([N+](=O)[O-])c2)cc1,u,n,14µM,n,3.8µM
Oc1c(Br)cc(/C=N/Nc2ccc(Cl)nn2)cc1Br,-92.7,n,44.7µM,n,u
Cc1cc(C(=O)COC(=O)C(C)NC(N)=O)c(C)n1Cc1ccco1 (stereo not given),n,n,n,n,n
Cc1cc(C)cc(-n2nnc(-c3nc(-c4ccccc4F)no3)c2C)c1,x,x,x,n,x
SMILES,PI5P4K alpha inh,USP2a inh,WRN helicase inh,USP1-UAF1 inh,PLK1 PBD block
Cc1nn(C2CCS(=O)(=O)C2)c(C)c1C=O (stereo not given),-67.0,n,u,n,3.36µM
Nc1nc(SCC(=O)N2CCCC2)[nH]c(=O)c1-c1ccccc1,n,n,n,n,6.7µM
CCCOC(=O)CSc1nnc(-c2ccccc2)o1,x,x,x,n,x
CCOc1ccccc1NC(=S)/C(=C(\[O-])c1ccc2c(c1)OCCO2)[n+]1ccc(CC)cc1,n,n,n,n,21µM
Cc1ccc(S(=O)(=O)CCCS(=O)(=O)c2ccc(C)cc2)cc1,n,n,n,n,n
COc1ccc(N(Cc2cc3cccc(C)c3[nH]c2=O)C(=O)c2cccc(Cl)c2)cc1,x,x,x,n,x
CCOc1ccc(OCC)c(NC(=O)c2cnc3c(-c4ccccc4)c(C)nn3c2C)c1,x,x,x,n,x
CC1CCCCN1C(=O)CNCc1ccc(F)cc1 (stereo not given),n,n,n,n,n
O=c1[nH][nH]c2c1[C@H](c1ccccc1)O[C@H](C1CCCCC1)C2,u,x,n,x,12µM
COc1cc(/C=C2/SC(=O)NC2=O)ccc1OCc1ccccc1,n,n,n,n,u
CC(C)(C)c1ccc(C(=O)OCC(=O)NCc2ccco2)cc1,n,n,n,n,n
N#CC1=C(N)SC(N)=C(C#N)C1c1ccc([N+](=O)[O-])cc1,-84,n,n,n,9.5µM
COCc1nnc(NC(=O)c2ccc(S(=O)(=O)N3CCCc4ccccc43)cc2)o1,n,n,n,n,n
COc1ccccc1N1CCN(C(=O)c2ccc(Cl)c(S(=O)(=O)N3CCOCC3)c2)CC1,n,n,n,n,n
O=C(c1ccco1)N1CCN(c2ccc(F)cc2)CC1,n,n,n,n,30µM
Cc1cccc(N=C2NC(=O)/C(=C/c3cccn3C)S2)c1C,-72,n,n,n,n
CCCCOc1ccc(N(CC(=O)NC2CCCCC2)C(=O)c2snc(C(N)=O)c2N)cc1,n,n,n,n,34µM
O=C(CN1C(=O)C2C3C=CC(C3)C2C1=O)NCCc1ccccc1 (stereo not given),u,n,n,n,2.99µM
Cc1ccc(/C=C(\C#N)C(=O)Nc2ccc(Br)cc2)o1,x,x,x,n,x
O=c1[nH][nH]c2c1[C@H](c1ccc(Cl)cc1)O[C@H](C1CC1)C2,n,x,n,x,12µM
COc1cccc(/C=C/C(=O)Nc2ccc3nc(N4CCN(C)CC4)cc(C)c3c2)c1OC,x,x,x,n,x
CCN(Cc1ccccc1)C(=O)CCS(=O)(=O)c1ccc2c(c1)NC(=O)CO2,n,n,n,n,21µM
O=C(O)C(Cc1ccccc1)N1C(=O)/C(=C/c2cccnc2)SC1=S (stereo not given),n,n,n,n,n
COCCNC(=O)Cc1c(C)c2c(cc(C)c3c(C(C)(C)C)coc32)oc1=O,n,n,n,u,n
CCOc1ccc(CCNC(=O)c2ccc(CS(=O)Cc3ccc(Cl)cc3)o2)cc1OCC (stereo not given),n,n,n,n,n
Cc1ccccc1NC(=O)CN1C(=O)N/C(=C\c2ccccc2OCc2ccc(C(=O)O)cc2)C1=O,u,n,n[11.6 µM],u,30µM
FC(F)(F)c1nc(=S)c2ccccc2[nH]1,n,n,n,n,21µM
COc1ccc(-c2cnc(N)n2CC2CCCO2)cc1 (stereo not given),n,n,n,n,27µM
Cc1nc(N)sc1-c1csc(Nc2ccccc2)n1,u,n,n,n,26.7µM
